Assay outcomes (PubChem)
FUS yeast rescue – qHTS for Suppressors of FUS Proteinopathy: Primary screen using FUS-linked yeast assay. S. cerevisiae FUS-expressing, growth rescue, OD600, 24 h. hit rate 0.24% among 390,000. AID 1347120, 2019. Potency, µM (doses to about 76.6 µM), hits mostly activators; note: nearly all actives have a fitted effect of over 55% in size
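Quantitative HTS measuring growth restoration of FUS-toxic yeast. Galactose-induced cells (OD 0.005) were exposed 24hr at 30C to compounds at several concentrations, then absorbance at 600 nm was recorded.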
Abeta yeast res – qHTS for compounds that reverse cellular toxicity of Amyloid beta (A-beta) peptide in yeast: Primary Screen; yeast expressing A-beta42, growth rescue, OD600, 48 h; response scale: 0% DMSO, 100% iron-clioquinol control; Potency, µM (doses to about 46.1 µM), most hits filed as activators; hit rate 0.063% among 410,000; note: nearly all actives have a fitted effect of over 55% in size
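Yeast growth medium received pinned compounds, then yeast cells expressing toxic A-beta were added; plates incubated at 30 C for 48 hr. Growth read as absorbance at 600 nm, normalized to DMSO and equimolar FeCl3 plus clioquinol controls.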
aSyn rescue – qHTS of alpha-syn Inhibitors. AID 652106, 2013. Potency, µM (series often up to 46.1 µM), hits mostly activators. hit rate 0.14% among 370,000. Yeast expressing alpha-synuclein, growth rescue, BacTiter-Glo, 24 h; note: nearly all actives have a fitted effect of over 65% in size
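Readout is rescue of growth in alpha-synuclein-expressing yeast, so inhibitors of toxicity appear as activators. Growth after 24 hr at 30 deg C in galactose medium is quantified by luminescence.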
TDP43 rescue – qHTS of TDP-43 Inhibitors; Potency, µM (highest dose often 46.1 µM), hits mostly activators; hit rate 1.8% among 410,000; TDP-43 expressing yeast growth rescue, BacTiter-Glo, 24 h; note: nearly all actives have a fitted effect of over 50% in size
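Luminescence from BacTiter-Glo reports growth of TDP-43-expressing yeast after 24 hr at 30 deg C with compound. Cells were raffinose-pregrown to mid-log, then seeded in galactose medium at OD600=0.02.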
Mito fusion act – qHTS Assay for Small Molecule Inhibitors of Mitochondrial Division or Activators of Mitochondrial Fusion. S. cerevisiae fusion-defective mutant growth rescue, CellTiterGlo 48 h. Potency, µM (titrated, usually from 46.1 µM), usual class: activators. hit rate 0.23% among 320,000; note: nearly all actives have a fitted effect of over 45% in size
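Temperature-sensitive fusion-defective S. cerevisiae (e.g. fzo1-1, mgm1-5) were grown with compound in YPEG medium (3% ethanol, 3% glycerol) for 48 hours at 37C. Growth rescue was measured as viability by CellTiterGlo luminescence after 10 minutes at ambient.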
Hits are given with their value; . = inactive; ? = inconclusive; / = not tested or not shown; [ ] = dose if it differs, or a comment. Sampled rows, rich in hits. Any-hit rate of the full collection: about 2.2%. Calls come from the whole dose curve; as a rule, active = well fitted curve in the direction sought with a large enough effect; inconclusive = small, poorly fitted or top-dose-only effect, or another doubt; inactive = no such curve, though single readings can be large; an effect the other way counts as inactive or inconclusive.

SMILES	FUS yeast rescue	Abeta yeast res	aSyn rescue	TDP43 rescue	Mito fusion act
CCCCSc1nc(N)c(C#N)c(-c2cccs2)c1C#N	.	.	.	.	4µM
COc1cc(C(=O)Nc2nonc2-c2ccc(Cl)cc2)cc(OC)c1OC	.	.	/	.	/
CCN(CC)C(=O)CC[C@@H]1CC[C@]2(CCCN(Cc3ccc(Br)cc3)C2)O1	.	/	/	/	/
Cc1cccc(N=c2c([N+](=O)[O-])nn(-c3ccc(Cl)cc3)n2O)c1	.	.	.	?	.
Cc1cc(C)cc(NC(=O)Nc2cccs2)c1	.	.	/	.	/
O=C1C=C(c2cccc(Cl)c2O)C[C@@H](c2ccc(Cl)cc2)C1	?	.	.	3.2µM	13µM
COc1ccc(/C=C/c2ccc3cccc(O)c3n2)c(OC)c1OC	.	.	?	?	.
CCOC(=O)/C(C#N)=C1/SC(C)C(=O)N1c1ccc(Br)cc1 (stereo not drawn)	22µM	.	.	.	.
CCN(CC)c1ccc(/C=C(\C#N)c2ccccn2)cc1	.	.	.	15.8µM	.
Cc1ccc(C)c(CN2C(=O)c3ccccc3S(=O)c3ccc(C(=O)NCCC4=CCCCC4)cc32)c1 (stereo not drawn)	.	.	/	.	/
COc1ccc(CS(=O)(=O)/C(Cl)=C(/Cl)C(=O)Nc2ccc(OC)nc2)cc1	.	.	?	12.6µM	.
CCC(=O)NC(=S)NNC(=O)c1ccc(OC)cc1	.	10µM	10µM	.	.
COc1ccc(C(=O)NC(=S)NNC(=O)c2ccc(C)cc2)cc1	.	?	.	.	/
CN(C)S(=O)(=O)c1cccc(C(=O)N/N=C\c2ccccc2[N+](=O)[O-])c1	.	/	/	/	/
O=C(c1ccc([N+](=O)[O-])cc1)N1CCc2ccccc2C1	.	.	.	.[0.397 µM]	.
COc1ccc(Cn2c(CNS(=O)(=O)c3ccc4c(c3)CCCC4)nc3cccnc32)cc1	?	.	/	.	/
Cc1cccc(Nc2nc(N)c([N+](=O)[O-])c(N3CC(C)CC(C)C3)n2)c1 (stereo not drawn)	.	.	.	.	.
CCOC(=O)c1c(NC(=O)COC(=O)c2cccc([N+](=O)[O-])c2)sc(C(=O)N(C)C)c1C	.	12.6µM	.	.	/
CCSc1ccccc1C(=O)Nc1ccc(-c2nc3ccccc3s2)c(O)c1	.	.	/	.	/
COc1cccc(C(C)(O)c2nc(-c3cccc(C(C)C)c3)cs2)c1 (stereo not drawn)	?	.	.	17.8µM	/
O=C(/C=C/c1cccs1)NC(=S)NNC(=O)Cc1cccs1	.	?	?	11µM	.
O=Cc1ccc(-c2cccc([N+](=O)[O-])c2)o1	.	.	.	.	.
O=C1N(Cc2ccccc2Cl)c2ccccc2C1(O)c1c[nH]c2ccccc12 (stereo not drawn)	?	.	/	16µM	/
O=c1[nH]c2ccccc2c(O)c1-c1ccccc1	.	.	.	.	.
CCn1c(-c2ccccc2O)n[nH]c1=S	.	.	.	.	.
SMILES	FUS yeast rescue	Abeta yeast res	aSyn rescue	TDP43 rescue	Mito fusion act
COc1cc(C=C(c2nc3ccccc3s2)c2nc3ccccc3s2)ccc1O	.	.	.	.[0.397 µM]	16µM
COc1cc2cc(CCCOC(=O)c3ccc(F)cc3)oc(=O)c2cc1OC	.	.	.	20µM	.
COc1ccc([C@@H]2CC=C(C(=O)O)[C@H](c3ccc(Br)cc3)N2S(=O)(=O)c2ccccc2C)cc1	?	.	.	35µM	/
CC(C)(C)NC(=O)NC(=O)COc1ccc(Br)cc1Br	.	.	.	28.2µM	?
Cc1oc(-c2ccc(Cl)cc2)nc1CSc1nc2ncccc2[nH]1	.	.	/	.	/
COC1=C[C@H](C(=O)N[C@H]2CCCC[C@@H]2NC(C)=O)[C@@]2(C)Cc3ccccc3[C@H]2CC1=O	.	/	/	/	/
CCN(CC)CCCNC(=O)C1CCN(S(=O)(=O)CC)CC1	.	.	/	.	/
Cc1cc(C)nc(N(C#N)Cc2ccc(Cl)cc2)n1	.	.	.	.[9.22 µM]	.
Cc1nc2c(OCc3ccc(C(F)(F)F)cc3)cccn2c1N(C)C(=O)CCC1CCCC1	22µM	.	.	.	/
Cc1ccc(N=Nc2ccc(O)c(/C=N\NC(=O)c3ccc(N)cc3)c2)cc1C	1.1µM	.	.	.	.
O=C(O)c1ccc(N/N=C/C(Br)=C/c2ccccc2)cc1	.	.	.	11µM	.
Cc1c(C)c(C)c(/C=C/c2ccnc3ccccc23)c(C)c1C	/	/	.	/	/
CCc1cccc(N=c2c([N+](=O)[O-])nn(-c3ccc(Cl)cc3)n2O)c1	.	.	.	7.94µM	17.8µM
Cc1ccc(Nc2nc(-c3sc(C)nc3C)cs2)cc1	.	.	.	20µM	.
CC(CCc1ccccc1)NC(=O)c1nnc(Cc2ccc(Cl)cc2)o1 (stereo not drawn)	.	.	.	22µM	.
Cc1ccc(S(=O)(=O)c2c(N)n(Cc3ccco3)c3nc4ccccc4nc23)cc1C	25µM	.	.	.	.
CCCC1Cc2c(sc3nc(SC)nc(N)c23)CO1 (stereo not drawn)	.	.	.	.	.
CCCN(CCC)C(=O)Cn1c(SCc2cccc(C(F)(F)F)c2)nc2cccnc21	.	.	/	.	/
CC(C)c1ccc(OC[C@@H](O)CN2CCC(C(O)(c3ccccc3)c3ccccc3)CC2)cc1	.	/	/	/	/
Cc1ccc2c(CC(=O)NNC(=O)c3ccccc3O)coc2c1	35µM	.	.	.	.
CCc1cc2c(SC(C)C(=O)NC3CCCC3)ncnc2s1 (stereo not drawn)	.	.	.	35µM	/
CC(=O)NC(c1ccc(N(C)C)cc1)c1cc(Cl)c2cccnc2c1O (stereo not drawn)	.	.	.	28µM	/
COc1ccc(OCCNc2cc(N3CCOCC3)ccc2[N+](=O)[O-])cc1	.	.	.	?	.
CCc1ccc(OC(=O)CN2C(=O)c3ccccc3C2=O)cc1	.	.	.	15.8µM	.
CC(C)OC1=CC(=O)OC(c2cccc(Cl)c2)C1 (stereo not drawn)	.	.	.	22µM	/
SMILES	FUS yeast rescue	Abeta yeast res	aSyn rescue	TDP43 rescue	Mito fusion act
COc1ccc(S(=O)(=O)NCC(=O)N2CCN(c3ccccn3)CC2)c(OC)c1	.	/	/	/	/
COC(=O)[C@]12C[C@H](CC(=O)N3CCCC3)C(=O)N(Cc3ccco3)C1=C[C@H](C(C)C)O[C@@H]2C1CC1	.	/	/	/	/
COc1ccc2c(c1)OC[C@H]1[C@H]2N2C(=O)c3cc(OC)ccc3NC(=O)[C@@]2(C)[C@H]1c1ccccc1	.	.	.	5µM	.
CCCCCCC(=O)N(O)C1CC(=O)N(c2ccc(Br)cc2)C1=O (stereo not drawn)	.	.	.	.	.
COc1ccc(C2=Nc3ccccc3N(C(=O)c3ccc(C)cc3)C2C(=O)NCc2ccccc2)cc1 (stereo not drawn)	.	.	.	.	/
COc1ccc(C(=O)c2coc3ccc(OC(C)=O)cc23)cc1	.	.	.	13µM	.
CCNc1ccc(C(=O)Nc2ccc3nc(C)sc3c2)cc1[N+](=O)[O-]	.	.	.	.	35µM
S=C1NC2(CCCCCC2)N=C1c1ccccc1	.	5.01µM	.	?	.
CCn1c(SCC(=O)NN=Cc2cccc(OCc3ccccc3)c2)nnc1-c1ccc(OC)c(OC)c1	.	/	/	/	/
CC(C)(C)C(=O)NC(=S)NNC(=O)c1ccc(Cl)cc1Cl	.	.	5µM	.	.
CCOC(=O)CC[C@@]1(C(=O)OCC)C[C@@H](CC(=O)NCc2ccc(C)o2)C(=O)N2CCCC=C21	.	/	/	/	/
